# Most compounds without a hit are left out; they make up all but 2.7% or so of the library.
# Akt phos inh: inhibitors of Akt phosphorylation; Neuro2A IGF-stimulated pAkt S473 HTRF, 20 min; active compounds read low; activity change, % for hits at 50 µM; 0.32% of 360,000 active; AID 651550; in the data active means activity change below about -80%; inconclusive means mostly about -51% to -80%; further: on the % scale 0 is the no-effect control and ±100 the full control effect
#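 Single-point screen (50 µM final compound) in Neuro2A cells stimulated 20 min with 6 nM IGF at 37 deg C. After lysis, Ser473-phosphorylated Akt read by HTRF (ex 330 nm, em 615/665 nm) as the 665/615 ratio.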
# ClpP mod: qHTS Assay for Activators of ClpP. Potency, µM (titrated, usually from 57.5 µM), for the others: at the highest dose activity change, negative = active. ATP-dependent Clp protease proteolytic subunit (Bacillus subtilis (strain 168)), P80244. purified B. subtilis ClpP, FRET peptide cleavage, 20 min. 1.9% of 340,000 active; active means well fitted falling curve with a large enough effect; inconclusive means small, poorly fitted or top-dose-only effect; inactive means no such curve, though single readings can be large or run the other way; further: potency means the concentration at half of the fitted maximal effect; the source files actives as falling curves though it sought activators and does not explain the sign; nearly all actives have a fitted effect of over 65% in size
# Target sequence (P80244 whole entry, looked up): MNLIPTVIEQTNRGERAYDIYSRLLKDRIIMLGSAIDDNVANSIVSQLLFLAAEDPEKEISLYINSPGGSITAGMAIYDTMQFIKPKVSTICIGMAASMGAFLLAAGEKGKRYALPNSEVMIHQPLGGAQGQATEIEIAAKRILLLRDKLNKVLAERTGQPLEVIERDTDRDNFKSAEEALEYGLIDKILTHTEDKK
#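 FRET quenching reversal measured ClpP activation: 10 microg/mL B. subtilis ClpP at pH 8 with the FRET-FV decapeptide, read at 430 nm after 320 nm excitation. The 20-min minus 0-min signal was scaled between DMSO/no-enzyme wells and ADEP (5.8 microM final).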
# gsp antagonist: antagonizes gsp, the McCune-Albright syndrome mutation; 0.4% of 340,000 active; gsp-mutant cells, cAMP HTRF, 30 min; AID 624288; Potency, µM (highest dose often 76.9 µM), inactives show at the highest dose activity change, negative = inhibition, hits mostly inhibitors; calls by dose curve; cell line not stated here;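 further: intracellular cAMP measured with PDE inhibitor Ro 20-1724 present during compound exposure; potency means the concentration at half of the fitted maximal effect; on the % scale 0 is the no-effect control and ±100 the full control effect; nearly all actives have a fitted effect of over 65% in size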
#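 Measurement of cellular cAMP by homogeneous time-resolved fluorescence following a 30 min compound exposure at 37C. The PDE inhibitor […] was present throughout; the assay buffer was DPBS with 0.05% BSA and 0.005% Tween 20.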
# RXFP1 ag: RXFP1 (human) receptor agonism. Q9HBX9. HEK293T-RXFP1 cAMP TR-FRET, 30 min; response scale: percent of porcine relaxin response, buffer zero. Potency, µM (highest dose often 57.5 µM), for inactives: top-dose activation, usual class: activators. 0.3% of 370,000 active. AID 2676; active means well fitted activation curve with a large enough effect; inconclusive means small, poorly fitted or top-dose-only effect; further: potency means the concentration at half of the fitted maximal effect; on the % scale 0 is the no-effect control and ±100 the full control effect; nearly all actives have a fitted effect of over 60% in size
#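 Agonist response is measured as cAMP accumulation in an RXFP1-transfected HEK293T line under PDE4 inhibition. Values are scaled between buffer-only and 29 nM porcine relaxin, and EC50s come from standard Hill equation fits.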
# RXFP1 antagonist: RXFP1 (human) relaxin receptor antagonism; AID 1259400; HEK293-RXFP1, relaxin-stimulated cAMP HTRF, 30 min; active compounds read low; activity change, negative = inhibition, % at 57.5 µM; 0.59% of 350,000 active;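 active means activity change of -60% or lower, but not beyond a set lower limit; inconclusive means change between -60% and -40%, or beyond the set limit; inactive means change above -40%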; further: on the % scale 0 is the no-effect control and ±100 the full control effect
# gsp agonist: agonists of gsp mutant (McCune-Albright syndrome). Potency, µM (doses to about 76.9 µM), without a hit: at the top dose activation (cAMP increase), usual class: activators. gsp mutant cells, cAMP HTRF, 30 min. 0.13% of 340,000 active; active means well fitted activation curve with a large enough effect; inconclusive means small, poorly fitted or top-dose-only effect, or another doubt; inactive means no such curve, though single readings can be large or run the other way; cell line not stated here;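 further: phosphodiesterase inhibitor Ro 20-1724 added with compounds to block cAMP breakdown; potency means the concentration at half of the fitted maximal effect; nearly all actives have a fitted effect of over 60% in size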
#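 Cells in DMEM/10% FBS with G418 were pretreated with compounds in DMSO plus […] (300 uM stock) for 30 min at 37C. cAMP was measured by HTRF (cAMP-d2 plus anti-cAMP antibody-K) after 30 min at room temperature.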
# The depositor's hits bear a star; i = inactive; ? = inconclusive; nt = no result given; [ ] = dose if it differs, or a comment.
SMILES,Akt phos inh,ClpP mod,gsp antagonist,RXFP1 ag,RXFP1 antagonist,gsp agonist
Cc1ccc(Cn2nnc(C(=O)Nc3cccc(C)c3C)c2N)cc1,-109.2%*,96.9%,10.7%,1.9%,-17.3,14.8%
N#Cc1nc(-c2ccc(F)cc2)oc1N1CCN(C(=O)c2ccco2)CC1,i,3.16µM*,-1.5%,10.0%,-22.3,3.3%
CN1CCc2c(n(CC(O)CNCc3ccccc3)c3ccccc23)C1=O (stereo not given),i,-26.5%,9.3%,0.5%,-13.4,-59.8%
COc1cc(/C=N/Nc2nc(-c3ccc(S(=O)(=O)N(C)C)cc3)cs2)ccc1O,i,-4.1%,31.6µM*,0.7%,-7.2,-12.4%
CCCCCCC1CCC(C(=O)NC(C(=O)O)C(C)C)CC1 (stereo not given),nt,-2.4%,nt,-0.2%,-2.3,nt
CCOC(=O)c1ccc(NC(=O)CCc2nc(-c3cccc(C)c3)no2)cc1,i,1.9%,35.5µM*,2.0%,-20.7,-10.8%
Cc1cccc(OCC(=O)N(Cc2ccc(C(C)(C)C)cc2)Cc2ccco2)c1,nt,0.2%,nt,-1.7%,-74.8*,nt
CCOc1ccc(CCNC(=O)Cn2nc(-c3ccc(C)cc3)ccc2=O)cc1OCC,nt,-3.4%,nt,-3.4%,-1.1,nt
COC(=O)c1sc2ncccc2c1OCc1ccc(Cl)cc1,i,35.5µM*,11.9%,3.2%,0.2,11.6%
COc1cccc(NC(=O)CCc2nnc3ccc(N4CCN(c5cccc(OC)c5)CC4)nn23)c1,i,0.1%,?,15.7%,-24.3,1.5%
CCCc1nnc(SCC(=O)NC2CCCC2)n1CCOC,i,nt,7.8%,-1.1%,-13.0,-9.2%
CCOC(=O)N1CCN(C(=O)CSCC(=O)Nc2nc(-c3ccc(C)cc3)cs2)CC1,i,-0.3%,31.6µM*,0.1%,0.9,-3.7%
C/C(=N\NC(=O)c1ccc(F)cc1)c1cccc(NC(=O)c2cccc(F)c2)c1,i,0.8%,-2.2%,0.2%,-6.3,?
COC(=O)c1scc(-c2ccc(C)cc2)c1S(=O)(=O)N1CCN(c2ccc(F)cc2)CC1,nt,1.5%,nt,-10.4%,nt,nt
CN(C)CCNC(=O)c1ccc2c(c1)NC(=O)C(CS(=O)(=O)Cc1cccc(Br)c1)N2 (stereo not given),nt,31.6µM*,nt,-0.9%,-2.0,nt
CCn1c(C)nc2cc(C(=O)NNC(=O)c3ccc(C)cc3)ccc21,i,-19.1%,-8.4%,0.2%,-0.7,6.9%
O=C(Cc1cccs1)Nc1cccc(-c2nnc(-c3ccco3)o2)c1,i,nt,?,-1.1%,6.7,3.8%
COc1ccc(N(Cc2cc(=O)[nH]c3ccccc23)C(=O)C(C)C)cc1,i,-15.5%,-1.8%,0.0%,7.6,13.6%
O=c1[nH]c2cc3c(cc2cc1C(c1nnnn1CC1CCCO1)N1CCCC1)OCO3 (stereo not given),i,31.6µM*,19.4%,-0.2%,2.5,3.3%
CCCOc1ccccc1-c1nc2c([nH]1)c(=O)[nH]c(=O)n2C,i,31.6µM*,15.1%,4.3%,-9.3,29.7%
Cc1ccc(-n2nc3c(c2NC(=O)CC(C)C)CS(=O)(=O)C3)c(C)c1,i,-2.5%,15.1%,0.0%,2.2,0.1%
COc1ccc(-c2nnc(Nc3nc4c(OC)cccc4s3)o2)c(OC)c1,i,15.8µM*,-3.4%,6.0%,19.7,-2.6%
COc1ccc(-c2cc3ccccc3n2CC(O)CNCCO)cc1 (stereo not given),i,11.2µM*,3.2%,0.2%,-10.4,?
Cc1ccc(Nc2sc(C(=O)c3ccccc3)c(N)c2S(=O)(=O)c2ccccc2)cc1Cl,nt,-4.8%,nt,-1.4%,-30.4,nt
c1cc(CNc2ccc(N3CCOCC3)cc2)ccn1,i,31.6µM*,-30.5%,-2.5%,1.0,6.1%
SMILES,Akt phos inh,ClpP mod,gsp antagonist,RXFP1 ag,RXFP1 antagonist,gsp agonist
Cc1cccc(NC(=O)c2ccoc2C)n1,i,28.2µM*,9.9%,1.0%,-2.2,-26.5%
COc1ccc(-c2onc(C)c2C)cc1S(=O)(=O)Nc1ccc(OC(F)(F)F)cc1,nt,-0.1%,nt,-0.7%,-20.4,nt
O=C(N/N=C/c1ccccn1)C1CC1,i,1.9%,-3.0%,3.4%,-10.4,1.8%
Cc1cc(NC(=O)CSc2nnc(-c3ccc4c(c3)OCCO4)o2)no1,-80.5%*,-2.6%,-5.8%,5.7%,-3.6,?
COc1ccc(N(CC(=O)Nc2cc(OC)cc(OC)c2)S(=O)(=O)c2c(C)noc2C)cc1,nt,-3.3%,nt,1.1%,nt,nt
Cc1ccc(-c2ccc(CCC(=O)O)n2Cc2ccco2)cc1,i,31.6µM*,?,0.0%,6.3,0.4%
COCCNC(=O)CSCc1nc(-c2ccc(SC)cc2)oc1C,i,25.1µM*,-14.3%,11.2%,-14.9,?
CCOC(=O)Nc1cc2c(C)cc(=O)oc2cc1C,i,15.8µM*,4.0%,-1.9%,nt,4.0%
CCOC(=O)c1cc(-c2ccco2)nc2c1c(C)nn2-c1ccccc1,i,-4.7%,1.7%,2.6%,-4.3,-40.1%
CCOc1ccccc1C(=O)Nc1ccc(C(=O)c2ccccc2)cc1,i,-2.2%,25.1µM*,4.1%,-1.8,-13.2%
COC(=O)c1c(NC(NC(=O)CC(C)C)C(Cl)(Cl)Cl)sc2c1CCC2 (stereo not given),i,-1.0%,?,0.0%,nt,-11.8%
O=c1[nH]c(SCc2ccccc2)ncc1S(=O)(=O)c1ccccc1,nt,-1.8%,nt,nt,nt,nt
O=C(CC1SC(N2CCCC2)=NC1=O)Nc1ccc(C(=O)N2CCN(c3cccc(Cl)c3)CC2)cc1 (stereo not given),i,31.6µM*,3.7%,-1.5%,1.1,-3.8%[15.4 µM]
COC(=O)[C@H](Cc1ccccc1)N(Cc1ccc(C)cc1)S(C)(=O)=O,nt,-0.3%,nt,nt,nt,nt
CCOc1ccc(-n2nc(CO)c(C(=O)NCC(C)O)n2)cc1 (stereo not given),nt,14.1µM*,nt,0.2%,-7.9,nt
Cc1cc2c(c(=O)n1CCN(C)C)C(c1ccncc1)C(C#N)=C(N)O2 (stereo not given),i,2.51µM*,12.6%,-0.1%,6.2,10.2%
